Measurements taken from PubChem BioAssay AID1663 (Broad Institute, 2009).
Among all 300,000 compounds or so, about 660 (0.22%) were called active.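 The calls were made as follows: active = mean replicate score, as percent of positive control, at or above 50; inconclusive = mean below 50 but at least one replicate at or above 50; inactive = mean and every replicate below 50.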 For the sample, actives were picked, then their nearest neighbours and some compounds at random.

Assay: inhibitors of platelet dense granule secretion, primary screen, cell-based, MLPCN, human platelets (AID 1663)
Conditions: human platelet-rich plasma, SFLLRN dense granule ATP release, luminescence; stronger effect = higher value;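 compounds screened at 7.5 µM in platelet-rich plasma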

inhibition, inactive:
O=C1/C(=C/c2ccc(F)cc2)SC(=S)N1NS(=O)(=O)c1ccccc1 -3.17%, COc1cccc(N2CCN(c3ccc4nnc(CCC(=O)N5CCN(C)CC5)n4n3)CC2)c1 7.34%, Cc1ccc(S(=O)(=O)c2nc(NCCCn3ccnc3)sc2Cl)cc1 -1.94%, COc1ccc(-c2cc(-c3ccc(N)cc3)nc(N)c2C#N)cc1OC 0.00483%, Cc1nn(C)c(Cl)c1CN1CCC(Oc2ccc(C(=O)N3CCCC3)cc2)CC1 0.366%, COc1cc2ccccc2cc1C(=O)Nc1nc(C)c(C(C)=O)s1 -6.84%, O=C(c1ccco1)N1CCN(CCOc2ccccc2)CC1 -1.03%, COc1cc(NC(=S)NNC(=O)CC(C)C)c(OC)cc1Cl -6.51%, COc1ccc(C(=O)COC(=O)c2ccc3ccccc3n2)cc1 -2.98%, Cc1ccc(-c2nc3ccccc3[nH]2)cc1N 17.1%, CCOC(=O)C1CCN(Cc2nnc(-c3cccc(Br)c3)o2)CC1 2.47%, COc1ccccc1C(=O)COC(=O)CNS(=O)(=O)c1ccc(NC(C)=O)cc1 6.24%, Cc1ccc(-n2ncc3c2CCCC3NC(=O)c2cnccn2)cc1C (stereo not given) -0.139%, COCCNC(=O)NC(=O)COC(=O)C1(c2ccc(Cl)cc2)CC1 11.8%, Cc1nc2cc(NC(=O)NC3CC3)ccc2n1C -7.31%, CC(C)Cn1c(=O)c2ccccc2n2c(CCC(=O)NCc3ccccn3)nnc12 3.52%, Cc1cnc(NC(=O)c2ccc(Cl)nc2)s1 -2.29%, O=C(NCc1ccccc1)C1CCN(C(=O)Cc2ccccc2)CC1 -35.6%, O=C(CCn1nnnc1CN1CCOCC1)N1CCC(c2ccccc2Cl)C1 (stereo not given) 2.44%, CC(=O)N1CCN(CC(c2ccccc2)c2ccccc2)CC1 7.74%, CC(C)(C)NC(=O)NC(=O)COC(=O)C1c2ccccc2Oc2ccccc21 -3.75%, CC(=O)c1nnn(-c2ccc(Cl)cc2C#N)c1C -27.7%, CCOC(=O)C1C(c2ccc(O)cc2)NC(=O)NC1(O)C(F)(F)F (stereo not given) -5.44%, COc1ccc(/C=N/NC(=O)c2ccccc2)cc1OS(=O)(=O)c1ccccc1 2.24%, OCCC1CN(Cc2cccc(OC3CCCC3)c2)CCN1Cc1ccsc1 (stereo not given) -11.2%, COc1ccc(S(=O)(=O)NC(C)C(=O)Nc2cccc([N+](=O)[O-])c2)cc1 (stereo not given) 3.55%, O=C(CN1CCOCC1)N1CCCc2c1c(=O)oc1ccc(OCc3ccccc3)cc21 -1.74%, Cn1nc(C(F)(F)F)c(C(=O)Nc2cccc(C(F)(F)F)c2)c1SCc1ccc(Cl)cc1 0.563%, CCN(CC)C(=O)Oc1ccc(Br)cc1C(=O)Nc1ccc(F)c(Cl)c1 -3.91%, CC(C)(C)c1cc[n+](-c2[nH]c(=O)sc2/C=N/N=C(\[O-])c2ccccc2)cc1 3.87%, COc1cc(OC)cc(-c2nnc(SCC(=O)Nc3ccc(C(=O)O)cc3)s2)c1 -1.66%, C/C(=N\NC(=O)c1cc2c(s1)CCC(C)C2)c1cccnc1 (stereo not given) 9.94%, CNC(=S)N1CCC(NC(=O)C(Cc2ccc(F)cc2)NC(C)=O)CC1 (stereo not given) 0.885%, COc1cccc(C(C(=O)NC2CCCC2)N(C(=O)c2ccco2)c2cccc(C(C)=O)c2)c1OC (stereo not given) -1.88%, CCOC(=O)/C(N=Nc1cc(C(=O)O)cc(C(=O)O)c1)=C(\O)CCl 10.2%, CCOC(=O)/C=C/c1ccc(C(F)(F)F)cc1S(=O)(=O)NC(C)(C)C 0.739%, CCCCC(=O)Nc1ccccc1N1CCN(c2ccc(F)cc2)CC1 2.05%, CCOC(=O)c1ccc(NC(=O)Cn2cnc3cc(C)c(C)cc32)cc1 9.16%, COc1ccc(/C=N/NC(=O)Cn2cc(C(F)(F)F)ccc2=O)cc1 3.51%, Cc1c(Cl)cccc1NC(=O)NCc1ccc(C)n1C -4.12%, O=[N+]([O-])c1ncc(Br)cc1Nc1ccccc1 -1.96%, CC(NC(=O)c1ccccc1C(=O)O)c1ccc(-n2ccnc2)cc1 (stereo not given) 13.8%, CN(C)S(=O)(=O)c1cccc(C(=O)OCC(=O)N2CCCC2=O)c1 -9.7%, CC(C)(CNCC(O)c1ccccc1)N1CCOCC1 (stereo not given) 1.36%, CCC1CCCCN1C(=S)Nc1ccc(S(=O)(=O)Nc2ncccn2)cc1 (stereo not given) -1.83%, Cc1ccc(NC(=O)OCc2cncs2)cc1 -1.58%, CCOc1ccc(/C(O)=C2\C(=O)C(=O)N(c3ccc(OC)cc3)C2c2ccccc2[N+](=O)[O-])cc1 (stereo not given) 14.9%, O=C(C[n+]1ccccc1)N/N=C/c1ccc(O)cc1 2.83%, Cc1ccnc(NC(=O)CNC(=O)c2ccccc2)c1 -2.51%, C/C=C/C(=O)OCC(=O)Nc1ccc(F)cc1Cl 1.87%, O=C1NNC(c2ccccc2)=N/C1=C\c1ccc(Cl)cc1 -15.9%, CCOC(=O)N1CCN(C(=O)c2ccc3c(=O)n(CCc4ccc(OC)c(OC)c4)c(=O)[nH]c3c2)CC1 -6.61%, Cc1ncn2cc(-c3ccc(Cl)cc3Cl)[nH]c(=O)c12 -3%, COc1ccc(C(=O)Nc2ccccc2C(=O)NCc2ccco2)cc1 12%, COCCN(CCOC)c1nc(N)c2c(N)nc3c(c2c1C#N)CC(=O)N3Cc1ccc(Cl)cc1 -8.74%, CCCC(C)C(=O)OCC(=O)Nc1c(Br)cc(C)cc1Br (stereo not given) 20.5%, CCOc1ccc(C2C3=C(CCCC3=O)N(CC(=O)O)C3=C2C(=O)CCC3)cc1 -23.7%, Cc1nc(N)c(Br)c(C)c1Br -11.2%, O=C(Nc1ccc(Cl)cc1)Nc1ccc(Oc2cccnc2)nc1 2.76%, O=C(CCN1CCc2ccccc2C(O)(c2ccccc2)C1)c1ccc2c(c1)OCCO2 (stereo not given) -76.9%, CCN1CCN(C(=O)C2CCCN(S(=O)(=O)c3ccc(OC)c(OC)c3)C2)CC1 (stereo not given) 5.04%, CN(C)NC(=O)C(NC(=O)c1ccc(N)cc1)C12CC3CC(CC(C3)C1)C2 (stereo not given) -0.607%, CCN(CC(=O)Nc1ccc(C)c(S(=O)(=O)N(C)C)c1)Cc1ccccc1 2.21%, CCc1cc(CNC(=O)CC2C(=O)NCCN2CC2CCCCC2)on1 (stereo not given) 4.79%, CCOc1ccc(CCNC(=O)COC(=O)C2CCN(c3ccc(C(F)(F)F)cn3)CC2)cc1OCC -1.24%, CCOc1ccc(S(=O)(=O)N2CCC(C(=O)NCc3ccccn3)CC2)cc1Cl -1.17%, CCn1c(SCC(=O)NC2CCCC2)nnc1-c1ccoc1C -1.97%, C=CCN(C(=O)Nc1ccc2c(c1)nc(C)n2C)c1ccccc1 3.61%, Cn1c(=O)n(CCc2ccccc2)c(=O)c2c1nc1n2CCCN1c1ccccc1 -2.86%, NNC(=O)CNC(c1ccccc1)c1cc(Cl)ccc1NC(=O)c1ccccc1 (stereo not given) 2.02%, COc1ccc(/C=N/NC(=O)c2ccc3c(c2)OCCO3)c(OC)c1 -1.2%, Cc1cc(C(F)(F)F)nn1-c1nc(-c2ccco2)cc(C(F)(F)F)n1 0.688%, CC1CCC2(CC1)NC(=O)N(Cc1nnc(-c3cccs3)o1)C2=O (stereo not given) 3.04%, Cc1nc2ccc(C(=O)N/N=C/c3ccc(O)cc3)cc2[nH]1 -1.64%, CCN(CC)S(=O)(=O)c1ccc(-c2cn3ccc(C)cc3n2)cc1 5.08%, Cc1cccc(N=C2NN=C(c3c[nH]c4ccccc34)CS2)c1 -0.733%, O=C(Nc1ccncc1)Nc1ccc(F)cc1 4.47%, COC(=O)CN1C(=O)C(C)(C)Oc2ccc(C(=O)Nc3cccc(OC)c3)cc21 -3.5%, O=[N+]([O-])c1ccc2c(c1)Nc1nc3ccccc3nc1N2 -4.77%, Cc1nn(CC(=O)Nc2ccc3c(c2)OCO3)c(C)c1[N+](=O)[O-] 11.1%, CC(=O)Nc1ccc(CN2CCC(Oc3ccc(C(=O)N4CCCC4)cc3)CC2)cc1 -7.89%, CCCCn1c(N)c(N(CCC(C)C)C(=O)c2ccc(COc3ccccc3)o2)c(=O)[nH]c1=O -0.548%, Brc1ccc(C2CC(c3ccccc3)=Nc3ccccc3N2)cc1 (stereo not given) 7.02%, Cc1cccc(NC(=O)CCn2c(=O)oc3ccccc32)c1 8.63%, C=CCn1c(-c2ccc(Cl)cc2)ccc(C#N)c1=O 1.51%, COc1ccccc1NC(=O)Nc1nnc(Cc2ccc(F)cc2)s1 1.62%

inhibition, active:
O=C(c1ccco1)N1CCN(C(=O)c2ccc(COc3ccc(F)cc3)o2)CC1 60.5%, O=C(CSc1nnc(SCc2ccc(F)cc2)s1)Nc1ccc(C(=O)O)cc1 65.9%, COc1ccc(NC(=O)/C(Cl)=C(/Cl)S(=O)Cc2ccc(C)cc2)cn1 (stereo not given) 59%, CCOC(=O)C1C(c2ccc(OC)c(OC)c2)c2c([nH][nH]c2=O)CC1(C)O (stereo not given) 57.3%, COc1ccc(-c2cn3ccc(C)cc3n2)cc1 64.2%, COC(=O)/C=C\C(=O)Nc1cccc([N+](=O)[O-])c1 73%, c1ccc2[nH]c(-c3nc4ccccc4[nH]3)nc2c1 76.6%, O=C(Oc1ccc(-c2nc(-c3ccccn3)no2)cc1)c1ccccc1 83.2%, Cc1nc2cc(NC(=O)Nc3cccc(F)c3)ccc2n1C 56.5%
